Experimental data as given in the supplement of paper PMC11732987, “Enantioselective OTUD7B fragment discovery through chemoproteomics screening and high-throughput optimisation” (Communications Chemistry, 2025).

Assays:
Assay in all cases: log2 ratio of Biotin-Ahx-Ub-VS probe labelling (fragment/DMSO); higher = less target engagement (more negative = stronger competition), active = hit call of the paper (q ≤ 0.05, log2 ratio ≤ -1)
Settings in all cases: compound concentration: 200 uM; treatment time: 3 h
OTUD6B = molecular target: T1, OTUD6B (UniProt Q8N6M0)
T1 sequence (whole entry): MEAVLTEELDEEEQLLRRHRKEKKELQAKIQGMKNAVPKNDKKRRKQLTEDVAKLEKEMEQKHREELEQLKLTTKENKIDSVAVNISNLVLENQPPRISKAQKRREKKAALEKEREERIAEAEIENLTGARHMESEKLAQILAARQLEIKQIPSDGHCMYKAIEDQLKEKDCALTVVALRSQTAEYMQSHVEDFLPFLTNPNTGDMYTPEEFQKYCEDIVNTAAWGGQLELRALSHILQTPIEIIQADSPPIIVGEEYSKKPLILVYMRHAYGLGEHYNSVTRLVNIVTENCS
Procedure, shortened: (§1)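 Labelling with Biotin-Ahx-Ub-VS (0.5 µM final, 1 h) followed a 3 h triplicate treatment of HEK293T lysate (495 µg per sample, Tris/CHAPS/IGEPAL buffer with protease inhibitors) with fragment at 200 µM or vehicle. Labelled DUBs were NeutrAvidin-enriched, digested with LysC and trypsin, and run by diaPASEF LC-MS/MS. The values, average log2 fragment/vehicle ratios by unpaired t-test, come from global-median-normalised Spectronaut label-free quantities. Proteins with ≥2 unique peptides were used.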

OTUD7B = molecular target: T2, OTUD7B (UniProt Q6GQQ9)
T2 sequence (whole entry): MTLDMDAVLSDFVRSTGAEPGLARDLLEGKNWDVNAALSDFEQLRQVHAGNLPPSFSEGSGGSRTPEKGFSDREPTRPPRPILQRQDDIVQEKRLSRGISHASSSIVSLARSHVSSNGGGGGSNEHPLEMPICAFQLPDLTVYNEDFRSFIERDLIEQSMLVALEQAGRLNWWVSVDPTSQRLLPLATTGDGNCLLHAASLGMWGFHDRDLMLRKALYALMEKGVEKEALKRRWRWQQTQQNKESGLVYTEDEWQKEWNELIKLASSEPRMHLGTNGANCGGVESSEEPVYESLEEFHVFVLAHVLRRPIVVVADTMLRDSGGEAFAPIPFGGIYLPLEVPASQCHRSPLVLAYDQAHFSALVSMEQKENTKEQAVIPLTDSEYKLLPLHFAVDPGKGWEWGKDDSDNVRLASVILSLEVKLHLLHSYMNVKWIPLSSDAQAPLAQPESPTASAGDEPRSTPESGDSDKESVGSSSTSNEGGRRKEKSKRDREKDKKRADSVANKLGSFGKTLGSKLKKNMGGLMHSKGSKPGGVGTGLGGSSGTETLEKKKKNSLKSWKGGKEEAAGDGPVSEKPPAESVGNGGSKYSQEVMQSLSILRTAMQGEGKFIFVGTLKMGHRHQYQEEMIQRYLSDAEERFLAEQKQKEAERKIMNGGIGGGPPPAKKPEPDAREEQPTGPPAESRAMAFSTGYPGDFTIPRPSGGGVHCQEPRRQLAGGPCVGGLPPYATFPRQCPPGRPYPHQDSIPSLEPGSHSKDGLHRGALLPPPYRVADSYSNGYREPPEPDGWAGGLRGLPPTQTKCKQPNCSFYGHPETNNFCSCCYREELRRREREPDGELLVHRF
Procedure, shortened: as §1

PRPF8 = PRPF8 (UniProt Q6P2Q9)
Procedure, shortened: as §1

PSMD7 = molecular target: T3, PSMD7 (UniProt P51665)
T3 sequence (whole entry): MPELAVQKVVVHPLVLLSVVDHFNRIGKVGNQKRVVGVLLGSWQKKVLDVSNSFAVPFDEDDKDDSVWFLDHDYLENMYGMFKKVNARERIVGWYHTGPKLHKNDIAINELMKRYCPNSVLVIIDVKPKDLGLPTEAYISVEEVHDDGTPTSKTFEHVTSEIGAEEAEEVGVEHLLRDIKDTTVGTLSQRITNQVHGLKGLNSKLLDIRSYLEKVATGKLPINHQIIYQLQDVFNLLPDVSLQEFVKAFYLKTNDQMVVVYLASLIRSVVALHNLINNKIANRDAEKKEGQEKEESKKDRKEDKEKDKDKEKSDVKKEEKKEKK
Procedure, shortened: as §1

UCHL1 = UCHL1 (UniProt P09936)
Procedure, shortened: as §1

UCHL3 = molecular target: T4, UCHL3 (UniProt P15374)
T4 sequence (whole entry): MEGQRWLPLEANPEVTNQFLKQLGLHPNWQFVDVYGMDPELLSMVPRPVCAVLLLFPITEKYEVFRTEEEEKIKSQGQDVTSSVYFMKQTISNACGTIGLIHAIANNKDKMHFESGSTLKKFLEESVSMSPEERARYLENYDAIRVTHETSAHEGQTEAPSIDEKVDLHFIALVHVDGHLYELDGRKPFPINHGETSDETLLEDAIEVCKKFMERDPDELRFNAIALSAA
Procedure, shortened: as §1

UCHL5 = molecular target: T5, UCHL5 (UniProt Q9Y5K5)
T5 sequence (whole entry): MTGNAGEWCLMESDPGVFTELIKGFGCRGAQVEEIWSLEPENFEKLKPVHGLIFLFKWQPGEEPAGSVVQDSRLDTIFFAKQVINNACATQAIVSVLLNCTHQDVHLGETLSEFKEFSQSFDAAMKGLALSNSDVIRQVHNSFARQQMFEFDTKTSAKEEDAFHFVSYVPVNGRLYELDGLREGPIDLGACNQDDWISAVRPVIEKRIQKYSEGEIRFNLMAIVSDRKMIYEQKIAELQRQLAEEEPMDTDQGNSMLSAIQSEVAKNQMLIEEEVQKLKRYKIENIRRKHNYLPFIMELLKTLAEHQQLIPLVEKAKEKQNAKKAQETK
Procedure, shortened: as §1

USP10 = USP10 (UniProt Q14694)
Procedure, shortened: as §1

USP15 = molecular target: T6, USP15 (UniProt Q9Y4E8)
T6 sequence (whole entry): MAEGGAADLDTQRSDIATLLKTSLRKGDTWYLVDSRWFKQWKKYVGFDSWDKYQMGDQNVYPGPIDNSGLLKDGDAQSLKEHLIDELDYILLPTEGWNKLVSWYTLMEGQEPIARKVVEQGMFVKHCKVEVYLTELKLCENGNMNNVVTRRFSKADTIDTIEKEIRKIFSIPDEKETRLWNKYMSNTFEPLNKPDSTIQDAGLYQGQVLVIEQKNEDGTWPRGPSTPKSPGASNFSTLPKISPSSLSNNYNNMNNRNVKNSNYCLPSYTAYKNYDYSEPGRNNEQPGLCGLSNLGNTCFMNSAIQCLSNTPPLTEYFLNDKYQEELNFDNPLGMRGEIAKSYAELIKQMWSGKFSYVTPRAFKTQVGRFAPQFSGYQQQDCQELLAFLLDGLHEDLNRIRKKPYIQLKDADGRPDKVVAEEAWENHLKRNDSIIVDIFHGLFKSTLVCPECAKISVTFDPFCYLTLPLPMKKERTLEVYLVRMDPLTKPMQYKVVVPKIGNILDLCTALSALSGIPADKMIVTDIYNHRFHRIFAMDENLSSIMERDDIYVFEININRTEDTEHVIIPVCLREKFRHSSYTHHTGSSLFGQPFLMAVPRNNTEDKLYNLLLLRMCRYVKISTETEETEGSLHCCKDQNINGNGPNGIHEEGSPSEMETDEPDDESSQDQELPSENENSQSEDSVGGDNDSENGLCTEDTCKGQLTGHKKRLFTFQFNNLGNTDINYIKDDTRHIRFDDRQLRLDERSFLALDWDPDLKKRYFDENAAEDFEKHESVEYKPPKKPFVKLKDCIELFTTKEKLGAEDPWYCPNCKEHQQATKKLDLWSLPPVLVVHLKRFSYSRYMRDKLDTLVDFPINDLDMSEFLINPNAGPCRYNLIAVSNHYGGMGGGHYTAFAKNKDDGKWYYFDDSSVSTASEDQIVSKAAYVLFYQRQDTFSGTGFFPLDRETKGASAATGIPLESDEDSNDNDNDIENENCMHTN
Procedure, shortened: as §1

USP16 = USP16 (UniProt Q9Y5T5)
Procedure, shortened: as §1

Measured: log2 ratio of Biotin-Ahx-Ub-VS probe labelling

UCHL1, sequence (P09936 whole entry, looked up): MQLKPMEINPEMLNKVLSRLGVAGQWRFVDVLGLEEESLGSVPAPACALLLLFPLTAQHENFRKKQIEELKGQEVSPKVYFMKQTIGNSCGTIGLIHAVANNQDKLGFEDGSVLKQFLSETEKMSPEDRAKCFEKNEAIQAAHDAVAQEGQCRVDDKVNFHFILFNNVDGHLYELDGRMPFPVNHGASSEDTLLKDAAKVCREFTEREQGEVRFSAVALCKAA
USP16, sequence (Q9Y5T5 whole entry, looked up): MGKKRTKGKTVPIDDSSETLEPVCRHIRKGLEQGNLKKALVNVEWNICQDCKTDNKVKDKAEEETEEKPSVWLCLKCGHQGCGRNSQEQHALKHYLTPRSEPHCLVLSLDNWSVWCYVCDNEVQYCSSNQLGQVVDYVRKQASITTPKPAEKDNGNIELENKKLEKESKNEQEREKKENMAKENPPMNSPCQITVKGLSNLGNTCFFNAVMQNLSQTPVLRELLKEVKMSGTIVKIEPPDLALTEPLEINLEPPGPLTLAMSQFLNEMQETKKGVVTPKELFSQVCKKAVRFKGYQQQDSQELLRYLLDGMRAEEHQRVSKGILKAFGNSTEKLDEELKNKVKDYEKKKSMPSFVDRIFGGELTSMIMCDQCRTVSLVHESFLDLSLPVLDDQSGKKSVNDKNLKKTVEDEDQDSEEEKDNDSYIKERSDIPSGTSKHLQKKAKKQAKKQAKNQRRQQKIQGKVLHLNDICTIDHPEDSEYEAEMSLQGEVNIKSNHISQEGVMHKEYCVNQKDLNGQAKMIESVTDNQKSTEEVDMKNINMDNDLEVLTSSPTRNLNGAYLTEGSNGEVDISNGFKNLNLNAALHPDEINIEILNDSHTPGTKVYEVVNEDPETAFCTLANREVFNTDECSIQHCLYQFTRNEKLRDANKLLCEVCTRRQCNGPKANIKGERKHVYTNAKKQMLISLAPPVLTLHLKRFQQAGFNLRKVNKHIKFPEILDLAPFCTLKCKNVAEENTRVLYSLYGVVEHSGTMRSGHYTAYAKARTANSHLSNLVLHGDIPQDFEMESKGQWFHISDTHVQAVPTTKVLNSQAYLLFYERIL
USP10, sequence (Q14694 whole entry): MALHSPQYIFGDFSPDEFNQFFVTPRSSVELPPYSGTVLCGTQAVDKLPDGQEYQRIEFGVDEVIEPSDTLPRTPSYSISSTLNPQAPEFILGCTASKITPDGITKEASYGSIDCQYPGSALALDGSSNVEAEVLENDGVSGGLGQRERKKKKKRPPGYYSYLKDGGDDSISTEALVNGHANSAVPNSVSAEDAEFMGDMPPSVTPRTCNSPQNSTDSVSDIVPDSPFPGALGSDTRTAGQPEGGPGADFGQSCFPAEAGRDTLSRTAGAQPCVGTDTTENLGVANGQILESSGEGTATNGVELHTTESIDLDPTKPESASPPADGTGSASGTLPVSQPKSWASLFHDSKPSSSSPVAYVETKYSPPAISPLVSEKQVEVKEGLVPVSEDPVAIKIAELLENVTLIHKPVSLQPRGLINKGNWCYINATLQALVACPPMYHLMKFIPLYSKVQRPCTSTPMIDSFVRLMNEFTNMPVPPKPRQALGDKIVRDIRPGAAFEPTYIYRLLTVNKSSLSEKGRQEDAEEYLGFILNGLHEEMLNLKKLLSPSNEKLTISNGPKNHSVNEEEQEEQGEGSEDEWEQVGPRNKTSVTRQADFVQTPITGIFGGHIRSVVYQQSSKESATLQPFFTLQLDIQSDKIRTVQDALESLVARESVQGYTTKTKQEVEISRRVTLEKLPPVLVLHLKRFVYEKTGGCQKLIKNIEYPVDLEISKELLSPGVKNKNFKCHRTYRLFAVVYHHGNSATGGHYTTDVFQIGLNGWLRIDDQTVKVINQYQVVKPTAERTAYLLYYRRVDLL

O=C(CCl)Nc1ccc2c(c1)OC(F)(F)O2
inactive: OTUD6B -0.167 | OTUD7B -0.873 | PRPF8 0.00481 | PSMD7 -0.159 | UCHL3 0.0771 | UCHL5 -0.471 | USP10 -0.126 | USP15 -0.192 | USP16 0.132
active: UCHL1 -1.06
